# Reference: the supplement of paper PMC8728848
# Only a selection was taken, and the strongest signals are over-represented in it overall.
# How the values were obtained:
# Assay in all cases: glycan array binding signal (z-score within array); higher = stronger binding
# [1] = test system: Gal(b1-3)GlcNAc(b1-3)GalNAc; settings: glycan notation: IUPAC condensed, linker removed
# Procedure, shortened: (§1)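 Glycan array data were curated from 3228 arrays in the Consortium for Functional Glycomics database and kept only where the protein sequence was available. Glycan names were converted to IUPAC-condensed notation, and columns mapping to the same glycan were averaged. The binding signal is a within-array Z-score, averaged across arrays of the same protein sequence at different concentrations or buffers and across linkers. Negative Z-scores can be read as non-binding.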
# Gal(b1-3)GlcNAc6S = settings: glycan notation: IUPAC condensed, linker removed
# Procedure, shortened: as §1
# Gal(b1-3)GlcNAc = settings: glycan notation: IUPAC condensed, linker removed
# Procedure, shortened: as §1
# [2] = test system: Gal(b1-4)GalNAc(a1-3)[Fuc(a1-2)]Gal(b1-4)GlcNAc; settings: glycan notation: IUPAC condensed, linker removed
# Procedure, shortened: as §1
# Gal(b1-4)Gal = settings: glycan notation: IUPAC condensed, linker removed
# Procedure, shortened: as §1
# Gal(b1-4)Glc6S = settings: glycan notation: IUPAC condensed, linker removed
# Procedure, shortened: as §1
# [3] = test system: Gal(b1-3)[Fuc(a1-4)]GlcNAc(b1-2)Man(a1-3)[Gal(b1-3)[Fuc(a1-4)]GlcNAc(b1-2)Man(a1-6)]Man(b1-4)GlcNAc(b1-4)GlcNAc; settings: glycan notation: IUPAC condensed, linker removed
# Procedure, shortened: as §1
# [4] = test system: Gal(b1-3)[Fuc(a1-4)]GlcNAc(b1-2)Man(a1-3)[Gal(b1-3)[Fuc(a1-4)]GlcNAc(b1-2)Man(a1-6)]Man(b1-4)GlcNAc(b1-4)[Fuc(a1-6)]GlcNAc; settings: glycan notation: IUPAC condensed, linker removed
# Procedure, shortened: as §1
# [5] = test system: Gal(b1-3)[Fuc(a1-4)]GlcNAc(b1-3)Gal(b1-4)[Fuc(a1-3)]GlcNAc; settings: glycan notation: IUPAC condensed, linker removed
# Procedure, shortened: as §1
# [6] = test system: Gal(b1-4)GlcNAc(b1-2)Man(a1-3)[Gal(b1-4)GlcNAc(b1-2)Man(a1-6)][Gal(b1-4)GlcNAc(b1-4)]Man(b1-4)GlcNAc(b1-4)[Fuc(a1-6)]GlcNAc; settings: glycan notation: IUPAC condensed, linker removed
# Procedure, shortened: as §1
# [7] = test system: Gal(b1-3)[Fuc(a1-4)]GlcNAc(b1-2)Man; settings: glycan notation: IUPAC condensed, linker removed; mutation: R125K
# Procedure, shortened: as §1
# [8] = test system: Gal(b1-3)[Fuc(a1-4)]GlcNAc; settings: glycan notation: IUPAC condensed, linker removed
# Procedure, shortened: as §1
# [9] = test system: Gal(b1-4)GlcNAc(b1-2)Man(a1-3)[Gal(b1-4)GlcNAc(b1-2)Man(a1-6)]Man(b1-4)GlcNAc(b1-4)[Fuc(a1-6)]GlcNAc; settings: glycan notation: IUPAC condensed, linker removed
# Procedure, shortened: as §1
# [10] = test system: Gal(b1-3)[Fuc(a1-4)]GlcNAc(b1-3)Gal(b1-4)GlcNAc; settings: glycan notation: IUPAC condensed, linker removed
# Procedure, shortened: as §1
# [11] = test system: Gal(b1-3)[Neu5Ac(a2-6)]GlcNAc(b1-4)Gal(b1-4)Glc; settings: glycan notation: IUPAC condensed, linker removed
# Procedure, shortened: as §1
# Chain of PILRb (Mus musculus), Q2YSF2 (Q2YSF2 entry or part of it): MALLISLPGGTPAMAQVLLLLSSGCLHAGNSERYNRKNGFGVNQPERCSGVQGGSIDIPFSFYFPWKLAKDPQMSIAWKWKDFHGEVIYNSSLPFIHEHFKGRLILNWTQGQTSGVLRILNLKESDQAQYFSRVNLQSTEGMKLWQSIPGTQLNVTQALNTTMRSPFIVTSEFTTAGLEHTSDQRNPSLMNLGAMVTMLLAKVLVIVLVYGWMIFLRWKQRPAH
# Chain of Regenerating Gene IV (Homo sapiens), Q9BYZ8 (Q9BYZ8 whole entry, looked up): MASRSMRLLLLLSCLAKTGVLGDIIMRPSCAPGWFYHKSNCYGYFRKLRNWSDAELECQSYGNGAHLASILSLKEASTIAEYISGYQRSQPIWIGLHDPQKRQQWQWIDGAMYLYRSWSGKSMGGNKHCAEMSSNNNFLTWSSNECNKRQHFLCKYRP
# Chain of CHI3L1 (Homo sapiens), P36222 (P36222 whole entry): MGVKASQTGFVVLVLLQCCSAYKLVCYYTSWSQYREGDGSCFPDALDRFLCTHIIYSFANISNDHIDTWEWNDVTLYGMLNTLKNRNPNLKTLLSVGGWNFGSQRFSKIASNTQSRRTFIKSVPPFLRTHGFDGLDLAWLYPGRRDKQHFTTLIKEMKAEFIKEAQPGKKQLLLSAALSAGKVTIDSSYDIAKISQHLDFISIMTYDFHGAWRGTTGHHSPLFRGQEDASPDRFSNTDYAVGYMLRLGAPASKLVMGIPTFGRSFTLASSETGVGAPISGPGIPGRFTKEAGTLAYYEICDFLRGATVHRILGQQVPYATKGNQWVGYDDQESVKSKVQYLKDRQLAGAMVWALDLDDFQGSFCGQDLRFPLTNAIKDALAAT
# Chain of Avaren (Actinomycete K97) (chain, as listed by the source): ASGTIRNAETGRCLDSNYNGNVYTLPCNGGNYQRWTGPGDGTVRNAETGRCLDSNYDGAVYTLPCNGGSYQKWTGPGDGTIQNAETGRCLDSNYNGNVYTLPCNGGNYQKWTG
# Chain of SRLC (Mus musculus), Q8VIF6 (Q8VIF6 other isoform, or with tags, fused parts or gaps): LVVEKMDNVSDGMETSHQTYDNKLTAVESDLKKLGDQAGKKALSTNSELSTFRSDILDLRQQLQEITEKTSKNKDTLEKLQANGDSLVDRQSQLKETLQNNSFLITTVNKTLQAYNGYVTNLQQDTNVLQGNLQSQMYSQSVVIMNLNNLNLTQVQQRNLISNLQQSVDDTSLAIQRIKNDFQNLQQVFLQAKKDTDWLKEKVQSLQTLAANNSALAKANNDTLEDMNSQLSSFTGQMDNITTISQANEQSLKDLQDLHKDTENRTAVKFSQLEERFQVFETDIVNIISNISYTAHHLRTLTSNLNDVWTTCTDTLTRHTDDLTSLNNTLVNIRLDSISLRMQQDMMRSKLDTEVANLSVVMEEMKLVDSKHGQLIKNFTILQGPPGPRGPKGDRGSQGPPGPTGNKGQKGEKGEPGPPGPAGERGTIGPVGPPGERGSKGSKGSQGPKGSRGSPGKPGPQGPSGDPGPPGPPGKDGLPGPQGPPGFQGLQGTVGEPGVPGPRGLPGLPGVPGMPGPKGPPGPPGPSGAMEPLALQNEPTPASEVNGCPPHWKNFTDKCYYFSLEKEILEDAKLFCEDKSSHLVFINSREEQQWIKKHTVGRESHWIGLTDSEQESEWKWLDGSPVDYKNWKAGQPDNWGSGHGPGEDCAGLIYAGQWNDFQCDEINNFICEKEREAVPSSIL
# Chain of Aggrecan (Rattus norvegicus), NP_071526 (chain, as listed by the source): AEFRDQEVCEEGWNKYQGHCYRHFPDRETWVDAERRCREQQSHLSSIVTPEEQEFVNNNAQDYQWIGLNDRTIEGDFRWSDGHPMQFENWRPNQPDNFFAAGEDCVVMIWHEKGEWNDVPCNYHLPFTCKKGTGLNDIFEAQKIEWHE
# Chain of wLAT-1A (Homo sapiens), Q01650 (Q01650 whole entry): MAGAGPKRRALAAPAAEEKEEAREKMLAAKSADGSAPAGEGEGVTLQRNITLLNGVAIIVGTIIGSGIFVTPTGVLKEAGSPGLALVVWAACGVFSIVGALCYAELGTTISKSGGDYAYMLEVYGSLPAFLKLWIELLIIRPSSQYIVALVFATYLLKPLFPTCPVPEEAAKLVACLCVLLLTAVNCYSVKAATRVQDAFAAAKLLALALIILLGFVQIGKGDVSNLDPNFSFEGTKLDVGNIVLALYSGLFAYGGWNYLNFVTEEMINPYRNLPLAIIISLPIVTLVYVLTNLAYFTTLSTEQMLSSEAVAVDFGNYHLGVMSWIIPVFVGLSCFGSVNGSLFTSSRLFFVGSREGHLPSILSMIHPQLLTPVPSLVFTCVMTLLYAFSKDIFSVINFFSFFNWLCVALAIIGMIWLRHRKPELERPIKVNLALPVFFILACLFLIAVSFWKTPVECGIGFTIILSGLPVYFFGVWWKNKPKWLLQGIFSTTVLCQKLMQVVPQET
# Chain of PILRa (Mus musculus), Q2YSF3 (Q2YSF3 entry or part of it): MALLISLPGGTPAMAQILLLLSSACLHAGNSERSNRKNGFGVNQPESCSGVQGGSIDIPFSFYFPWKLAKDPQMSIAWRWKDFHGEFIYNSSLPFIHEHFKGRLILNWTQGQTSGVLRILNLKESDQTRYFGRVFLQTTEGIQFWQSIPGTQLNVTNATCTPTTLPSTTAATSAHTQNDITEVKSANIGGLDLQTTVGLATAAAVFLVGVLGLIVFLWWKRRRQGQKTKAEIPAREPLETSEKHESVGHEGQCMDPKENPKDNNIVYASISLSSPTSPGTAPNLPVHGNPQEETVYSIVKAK
# Chain of C3b (Homo sapiens), P01024 (P01024 23-667): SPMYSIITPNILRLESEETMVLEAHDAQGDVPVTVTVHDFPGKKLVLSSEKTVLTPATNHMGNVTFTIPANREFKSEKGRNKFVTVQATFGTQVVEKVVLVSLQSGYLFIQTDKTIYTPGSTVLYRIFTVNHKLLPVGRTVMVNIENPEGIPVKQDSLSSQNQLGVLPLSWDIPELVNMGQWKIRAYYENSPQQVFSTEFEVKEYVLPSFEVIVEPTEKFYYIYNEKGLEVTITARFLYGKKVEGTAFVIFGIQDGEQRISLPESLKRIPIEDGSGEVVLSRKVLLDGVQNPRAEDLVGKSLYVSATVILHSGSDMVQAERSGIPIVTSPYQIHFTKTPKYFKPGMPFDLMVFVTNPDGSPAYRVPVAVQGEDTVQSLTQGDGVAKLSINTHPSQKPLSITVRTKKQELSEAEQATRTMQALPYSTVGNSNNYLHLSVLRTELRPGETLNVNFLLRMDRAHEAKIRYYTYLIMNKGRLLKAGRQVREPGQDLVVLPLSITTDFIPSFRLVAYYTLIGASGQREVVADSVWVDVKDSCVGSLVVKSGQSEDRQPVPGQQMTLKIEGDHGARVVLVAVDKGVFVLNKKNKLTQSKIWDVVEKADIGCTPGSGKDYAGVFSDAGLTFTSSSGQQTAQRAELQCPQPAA
substance,measurement,setting,value
"CHI3L1 (Homo sapiens), P36222",glycan array binding signal (z-score),[1],-0.129
same,glycan array binding signal (z-score),Gal(b1-3)GlcNAc6S,0.72
"PILRb (Mus musculus), Q2YSF2",glycan array binding signal (z-score),Gal(b1-3)GlcNAc,-0.113
same,glycan array binding signal (z-score),[2],-0.547
same,glycan array binding signal (z-score),Gal(b1-4)Gal,0.167
same,glycan array binding signal (z-score),Gal(b1-4)Glc6S,1.22
"PILRa (Mus musculus), Q2YSF3",glycan array binding signal (z-score),[3],0.063
MpAFP RI GFP (Marinomonas primoryensis),glycan array binding signal (z-score),[4],2.74
same,glycan array binding signal (z-score),[5],-0.369
same,glycan array binding signal (z-score),Gal(b1-4)Gal,-0.4
Avaren (Actinomycete K97),glycan array binding signal (z-score),[4],1.53
same,glycan array binding signal (z-score),[6],-0.121
"Siglec-8 (Homo sapiens), Q9NYZ4",glycan array binding signal (z-score),[7],0.797
same,glycan array binding signal (z-score),[8]; mutation: R125K,-0.408
same,glycan array binding signal (z-score),[9],-0.08
same,glycan array binding signal (z-score),[6]; mutation: R125K,-0.535
"Regenerating Gene IV (Homo sapiens), Q9BYZ8",glycan array binding signal (z-score),[10],-0.208
same,glycan array binding signal (z-score),Gal(b1-4)Glc6S,2.4
"SRLC (Mus musculus), Q8VIF6",glycan array binding signal (z-score),[5],4.49
"Aggrecan (Rattus norvegicus), NP_071526",glycan array binding signal (z-score),[8],4.94
"C3b (Homo sapiens), P01024",glycan array binding signal (z-score),[8],0.283
"HARE (Homo sapiens), Q8WWQ8",glycan array binding signal (z-score),[11],1.92
"wLAT-1A (Homo sapiens), Q01650",glycan array binding signal (z-score),[2],-0.62
